Test results as given in PubChem BioAssay (Tox21).
Inconclusive results are not listed. Calls of active or inactive are those of the source. Unless noted, calls follow the shape of the full dose curve.

How the values were obtained:
[1] = qHTS assay to identify small molecule agonists of the peroxisome proliferator-activated receptor delta (PPARd) signaling pathway - cell viability counter screen (AID 743211; active = well fitted curve in the direction sought with a large enough effect in the repeat runs; an effect the other way counts as inactive or inconclusive; also: nearly all actives have a fitted effect of over 55% in size)
In short: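 Following 5 h plating at 37 C and 5% CO2, PPARd UAS-bla HEK293H cells took up test compounds for 17 h. Viability was quantified by luminescence 30 min after CellTiter-Glo addition at room temperature.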

[2] = molecular target: Peroxisome proliferator-activated receptor delta (Homo sapiens) (UniProt Q03181); assay: qHTS assay to identify small molecule agonists of the peroxisome proliferator-activated receptor delta (PPARd) signaling pathway (AID 743212)
Peroxisome proliferator-activated receptor delta (Homo sapiens), sequence (Q03181 whole entry, looked up): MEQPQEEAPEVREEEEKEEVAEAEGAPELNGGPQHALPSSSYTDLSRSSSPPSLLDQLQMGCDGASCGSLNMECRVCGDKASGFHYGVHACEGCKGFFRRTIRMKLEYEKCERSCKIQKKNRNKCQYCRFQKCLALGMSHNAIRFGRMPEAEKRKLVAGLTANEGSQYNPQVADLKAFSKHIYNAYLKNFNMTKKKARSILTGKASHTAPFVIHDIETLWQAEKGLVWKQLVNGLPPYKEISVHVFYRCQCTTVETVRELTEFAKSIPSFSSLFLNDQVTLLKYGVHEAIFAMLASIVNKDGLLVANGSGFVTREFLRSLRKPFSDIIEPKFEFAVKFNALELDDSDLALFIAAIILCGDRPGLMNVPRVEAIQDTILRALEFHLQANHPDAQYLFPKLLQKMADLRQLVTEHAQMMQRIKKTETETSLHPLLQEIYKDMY
In short: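 Quantitative high-throughput agonist screen in a HEK293H beta-lactamase reporter line under UAS control. Compounds in DMSO, at 37 C. Fluorescence read after 2 h with FRET substrate at room temperature.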

[3] = qHTS assay to identify small molecule antagonists of the peroxisome proliferator-activated receptor delta (PPARd) signaling pathway - cell viability counter screen (AID 743213; active = well fitted curve in the direction sought with a large enough effect in the repeat runs; an effect the other way counts as inactive or inconclusive; also: nearly all actives have a fitted effect of over 50% in size)
In short: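 Luminescence from CellTiter-Glo, added after the bla read and incubated 30 min at room temperature, gives viability of HEK293H PPARd-bla cells exposed to compounds for 17 h at 37 C with 300 nM L165041.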

[4] = molecular target: Peroxisome proliferator-activated receptor delta (Homo sapiens) (UniProt Q03181); assay: qHTS assay to identify small molecule antagonists of the peroxisome proliferator-activated receptor delta (PPARd) signaling pathway (AID 743215; active = well fitted inhibition curve with a large enough effect in the signal ratio in the repeat runs, not every such curve was filed as active; the % refers to the signal ratio;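 also: cells stimulated with agonist L165041 at 300 nM final during compound exposure; series mostly up to about 62 µM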)
In short: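 Read-out is beta-lactamase FRET fluorescence, measured 2 h after substrate addition at room temperature. Beforehand, UAS-bla HEK293H cells carrying the PPARd reporter were exposed to compounds with L165041 at 300 nM final for 17 h at 37 C.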

[5] = molecular target: Vitamin D3 receptor (Homo sapiens) (UniProt P11473); assay: qHTS assay to identify small molecule agonists of the vitamin D receptor (VDR) signaling pathway (AID 743222)
Vitamin D3 receptor (Homo sapiens), sequence (P11473 whole entry, looked up): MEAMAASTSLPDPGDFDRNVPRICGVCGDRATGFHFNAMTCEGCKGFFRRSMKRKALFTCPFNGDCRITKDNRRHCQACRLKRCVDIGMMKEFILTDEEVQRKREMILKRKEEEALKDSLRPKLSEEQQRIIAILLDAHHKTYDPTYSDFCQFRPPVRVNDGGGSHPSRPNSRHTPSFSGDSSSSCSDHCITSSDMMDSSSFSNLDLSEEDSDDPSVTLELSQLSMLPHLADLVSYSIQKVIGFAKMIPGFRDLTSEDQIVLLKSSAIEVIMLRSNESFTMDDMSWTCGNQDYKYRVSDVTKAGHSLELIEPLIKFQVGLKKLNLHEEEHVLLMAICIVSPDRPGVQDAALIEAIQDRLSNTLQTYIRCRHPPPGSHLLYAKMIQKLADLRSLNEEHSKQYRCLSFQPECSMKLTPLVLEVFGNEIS
In short: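 VDR-bla cells, 2,000/well; 4 h preincubation 37C; cpd (DMSO) 16 h; LiveBLAzer B/G substrate 2 h RT; fluorescence intensity read.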

[6] = molecular target: Vitamin D3 receptor (Homo sapiens) (UniProt P11473); assay: qHTS assay to identify small molecule antagonists of the vitamin D receptor (VDR) signaling pathway (AID 743223; active = well fitted inhibition curve with a large enough effect in the signal ratio in the repeat runs, not every such curve was filed as active; the % refers to the signal ratio)
In short: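 Beta-lactamase activity in VDR-bla cells is measured by FRET substrate fluorescence (2 h, room temperature) after cells spend 16 h at 37C with test compound and 3 nM final 1alpha,25-dihydroxyvitamin D3.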

[7] = qHTS assay to identify small molecule agonists of the vitamin D receptor (VDR) signaling pathway - cell viability counter screen (AID 743224; active = well fitted curve in the direction sought with a large enough effect in the repeat runs; an effect the other way counts as inactive or inconclusive; also: series mostly up to about 63 µM; nearly all actives have a fitted effect of over 50% in size)
In short: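 Luminescence from CellTiter-Glo, read after 30 min at room temperature, reports viability of VDR-bla cells treated with compounds for 16 h at 37C in the wells used for the beta-lactamase FRET read.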

[8] = qHTS assay to identify small molecule antagonists of the vitamin D receptor (VDR) signaling pathway - cell viability counter screen (AID 743225; active = well fitted curve in the direction sought with a large enough effect in the repeat runs; an effect the other way counts as inactive or inconclusive; also: nearly all actives have a fitted effect of over 50% in size)
In short: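 In this counter screen, VDR-bla HEK 293T cells receive test compound plus 3 nM final calcitriol for 16 h at 37C. Room-temperature steps of 2 h with the beta-lactamase substrate, then 30 min with CellTiter-Glo, precede the luminescence read.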

[9] = qHTS assay to identify small molecule agonists of the NFkB signaling pathway - cell viability counter screen (AID 1159515); also: series mostly up to about 61 µM; nearly all actives have a fitted effect of over 55% in size
In short: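 Luminescence from CellTiter-Glo (30 min, room temperature) gives viability, measured in the same wells as the beta-lactamase reporter read. Cells were NFkB-bla ME-180, 2,000 per well, treated 5 hr with compounds.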

[10] = qHTS assay to identify small molecule agonists of the endoplasmic reticulum stress response signaling pathway (AID 1159516; active = well fitted activation curve with a large enough effect in the signal ratio in the repeat runs, not every such curve was filed as active; the % refers to the signal ratio)
In short: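 Read-out is beta-lactamase cleavage of a FRET substrate (405 nm excitation; 460 and 530 nm emissions) in ESRE-bla HeLa cells after a 5 hr compound exposure at 37 C. Substrate incubation ran 2 hr at room temperature.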

[11] = qHTS assay to identify small molecule agonists of the endoplasmic reticulum stress response signaling pathway - cell viability counter screen (AID 1159517);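 also: HeLa cells carrying an ER stress response element beta-lactamase reporter; series mostly up to about 61 µM; nearly all actives have a fitted effect of over 50% in size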
In short: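 Counter-screen wells were identical to the reporter wells. Cells were plated at 1,500 per well and dosed for 5 hr, then read for luminescence 30 min after CellTiter-Glo addition.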

[12] = qHTS assay to identify small molecule antagonists of the retinoid-related orphan receptor gamma (ROR-gamma) signaling pathway - cell viability counter screen (AID 1159520; active = well fitted curve in the direction sought with a large enough effect in the repeat runs; an effect the other way counts as inactive or inconclusive; also: nearly all actives have a fitted effect of over 50% in size)
In short: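 Tet-on ROR gamma CHO cells were given compounds for 2 hr, then doxycycline hyclate at 1 uM final, and incubated 16 hr at 37 C. Viability was measured as ATP content by CellTiter-Glo luminescence.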

[13] = qHTS assay to identify small molecule agonists of the AP-1 signaling pathway - cell viability counter screen (AID 1159525); also: nearly all actives have a fitted effect of over 55% in size
In short: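 AP-1-bla ME-180 cells in Opti-MEM with 0.5% dialyzed FBS, compound exposure 5 h at 37 C in 15-point titration. Viability read in the same wells as ATP content by CellTiter-Glo luminescence, normalised to tetra-n-octylammonium bromide and DMSO controls.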

[14] = qHTS assay to identify small molecule agonists of the AP-1 signaling pathway (AID 1159526)
[15] = molecular target: Bile acid receptor (Homo sapiens) (UniProt Q96RI1); assay: qHTS assay to identify small molecule antagonists of the farnesoid-X-receptor (FXR) signaling pathway (AID 743217; active = well fitted inhibition curve with a large enough effect in the signal ratio in the repeat runs, not every such curve was filed as active; the % refers to the signal ratio)
Bile acid receptor (Homo sapiens), sequence (Q96RI1 whole entry, looked up): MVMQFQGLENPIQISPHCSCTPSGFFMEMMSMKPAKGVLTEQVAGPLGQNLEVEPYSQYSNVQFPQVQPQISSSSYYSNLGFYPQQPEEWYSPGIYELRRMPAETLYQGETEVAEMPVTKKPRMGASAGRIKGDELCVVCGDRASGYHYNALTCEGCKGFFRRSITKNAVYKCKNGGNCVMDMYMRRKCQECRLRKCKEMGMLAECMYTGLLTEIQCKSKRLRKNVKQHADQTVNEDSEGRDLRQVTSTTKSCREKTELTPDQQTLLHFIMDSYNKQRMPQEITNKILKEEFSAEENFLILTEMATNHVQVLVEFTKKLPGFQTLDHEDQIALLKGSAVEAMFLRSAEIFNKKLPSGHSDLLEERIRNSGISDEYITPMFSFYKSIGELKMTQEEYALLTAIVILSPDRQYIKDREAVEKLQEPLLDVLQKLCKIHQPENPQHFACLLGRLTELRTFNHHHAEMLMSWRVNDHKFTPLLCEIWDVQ
In short: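 HEK 293T FXR-UAS-bla, 5000 cells/well; compound + CDCA 50 uM final; 16 h, 37 °C; B/G FRET substrate 2 h RT; fluorescence.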

[16] = qHTS assay to identify small molecule agonists of the farnesoid-X-receptor (FXR) signaling pathway - cell viability counter screen (AID 743218; active = well fitted curve in the direction sought with a large enough effect in the repeat runs; an effect the other way counts as inactive or inconclusive; also: nearly all actives have a fitted effect of over 45% in size)
In short: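 HEK 293T FXR-bla cells; 5 h pre-incubation, 16 h compound exposure at 37 C; LiveBLAzer substrate 2 h RT, then CellTiter-Glo 30 min RT, luminescence.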

[17] = molecular target: Bile acid receptor (Homo sapiens) (UniProt Q96RI1); assay: qHTS assay to identify small molecule agonists of the farnesoid-X-receptor (FXR) signaling pathway (AID 743220; active = well fitted activation curve with a large enough effect in the signal ratio in the repeat runs, not every such curve was filed as active; the % refers to the signal ratio)
In short: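 Beta-lactamase reporter under UAS control in GeneBLAzer FXR HEK 293T cells (5000/well) measured with LiveBLAzer FRET substrate after 2 h at room temperature. Compound exposure lasted 16 h at 37C.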

[18] = qHTS assay to identify small molecule antagonists of the farnesoid-X-receptor (FXR) signaling pathway - cell viability counter screen (AID 743221; active = well fitted cell-killing curve with a large enough effect in the repeat runs, not every such curve was filed as active; also: nearly all actives have a fitted effect of over 50% in size)
In short: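 Compound effects on cell number were measured as CellTiter-Glo luminescence in HEK 293T cells expressing FXR-UAS-bla, after 16 h at 37 C with 50 uM CDCA (final).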

[19] = molecular target: Retinoic acid receptor RXR-alpha (Homo sapiens) (UniProt P19793); assay: qHTS assay to identify small molecule agonists of the RXR signaling pathway (AID 1159527); also: nearly all actives have a fitted effect of over 35% in size
Retinoic acid receptor RXR-alpha (Homo sapiens), sequence (P19793 whole entry, looked up): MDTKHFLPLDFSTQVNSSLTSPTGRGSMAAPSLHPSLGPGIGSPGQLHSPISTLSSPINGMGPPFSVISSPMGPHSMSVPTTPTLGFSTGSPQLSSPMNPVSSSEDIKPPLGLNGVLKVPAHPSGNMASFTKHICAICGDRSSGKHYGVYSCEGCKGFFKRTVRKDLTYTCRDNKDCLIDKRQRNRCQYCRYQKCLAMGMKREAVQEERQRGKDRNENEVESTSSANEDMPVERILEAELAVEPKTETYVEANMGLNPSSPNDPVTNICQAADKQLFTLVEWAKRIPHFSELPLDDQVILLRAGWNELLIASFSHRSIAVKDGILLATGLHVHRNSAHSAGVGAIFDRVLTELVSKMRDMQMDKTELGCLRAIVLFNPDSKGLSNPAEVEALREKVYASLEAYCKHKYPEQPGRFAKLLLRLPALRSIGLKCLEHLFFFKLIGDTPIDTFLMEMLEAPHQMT
In short: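 Fluorescence ratio readout (460 vs 530 nm) from GeneBLAzer RXR-alpha HEK 293T cells after 16 hr compound treatment; cells seeded 5 hr beforehand in low-serum, charcoal-stripped medium.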

Measured: Potency

CC(C)=CCN1CC[C@@]2(C)c3cc(O)ccc3C[C@@H]1[C@@H]2C
not listed: [15] | [16] | [17] | [18] | [19]
inactive: all other assays above

CNC(=O)CSP(=O)(OC)OC
not listed: [3] | [5] | [6] | [19]
inactive: all other assays above

COP(=S)(NC(C)C)Oc1ccc(C)cc1[N+](=O)[O-] (stereo unspecified)
not listed: [3] | [5] | [19]
inactive: all other assays above

CCN(CC)C(=O)N[C@@H]1C=C2c3cccc4[nH]cc(c34)C[C@@H]2N(C)C1
not listed: [2] | [4] | [5] | [6] | [15] | [16] | [18]
inactive: all other assays above

NC(=O)C(Cl)Cl
not listed: [1] | [4] | [5] | [6] | [15] | [17]
inactive: all other assays above

CCCCn1cc[n+](C)c1.[Cl][Fe-]([Cl])([Cl])[Cl]
not listed: [2] | [3] | [4] | [5] | [6] | [15] | [17]
inactive: all other assays above

CCCC[N+]1(C)CCCC1 (tested in a mixture with another compound)
inactive: [1] | [18] | [9] | [10] | [11] | [12] | [13] | [14] | [19]

N#CSCc1ccccc1
not listed: [1] | [5] | [7] | [18]
inactive: all other assays above

C[C@@H]1CC2=CC(=O)CC[C@@H]2[C@H]2CC[C@@]3(C)[C@@H](CC[C@]3(C)O)[C@@H]21
not listed: [2] | [4] | [7] | [8]
inactive: all other assays above
